Sampled rows, rich in hits. Any-hit rate of the full collection: about 6.1%.
RORgamma inh: blocks mouse ROR gamma transcriptional activity. P51450. AID 2551. Drosophila S2 Gal4-RORgamma UAS-luciferase reporter, 20 h. Potency, µM (highest dose often 53.6 µM), for inactives: at the highest dose activity change, negative = inhibition, most hits filed as inhibitors. 310,000 compounds, 5.4% hits; note: % is set by controls: 0 for no effect and ±100 for the full control effect; nearly all actives have a fitted effect of over 60% in size
Target sequence (P51450 whole entry, looked up, the tested form may be a part): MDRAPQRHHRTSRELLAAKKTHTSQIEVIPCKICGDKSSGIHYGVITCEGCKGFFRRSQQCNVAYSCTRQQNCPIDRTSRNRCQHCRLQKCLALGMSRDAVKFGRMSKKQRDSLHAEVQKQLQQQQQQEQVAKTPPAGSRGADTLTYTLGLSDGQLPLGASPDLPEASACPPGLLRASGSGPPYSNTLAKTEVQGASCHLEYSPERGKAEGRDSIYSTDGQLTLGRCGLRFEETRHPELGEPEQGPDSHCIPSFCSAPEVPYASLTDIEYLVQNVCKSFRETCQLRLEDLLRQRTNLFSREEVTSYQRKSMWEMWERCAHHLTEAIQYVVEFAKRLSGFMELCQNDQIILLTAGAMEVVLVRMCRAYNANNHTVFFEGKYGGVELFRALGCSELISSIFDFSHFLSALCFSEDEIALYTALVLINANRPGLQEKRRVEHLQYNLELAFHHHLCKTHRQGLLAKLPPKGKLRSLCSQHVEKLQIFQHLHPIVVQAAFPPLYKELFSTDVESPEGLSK
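Compounds are pin-transferred onto Drosophila Schneider cells expressing a copper-inducible Gal4–ROR gamma transactivation domain fusion. After 1 hr, copper sulfate is added to 700 uM final; luciferase is read 20 hr later.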
TGFb inhibitor: inhibitors of TGF-b signaling. AID 588855. Potency, µM (series often up to 46.1 µM), for the others: top-dose activity, negative = inhibition, most hits filed as inhibitors. 410,000 compounds, 1.2% hits. HepG2 CAGA-GFP TGF-b/SMAD3 reporter, GFP fluorescence, 18 h; TGF-beta stimulated, 500 pg/mL final; note: % is set by controls: 0 for no effect and ±100 for the full control effect; nearly all actives have a fitted effect of over 65% in size
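Inhibition of TGF-beta-driven CAGA-GFP reporter expression in HEPG2 cells is measured by cellular GFP fluorescence after 18 h stimulation with 500 pg/mL recombinant TGF-beta in 1% FBS medium at 37 degrees C.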
HepG2 tox: kills HepG2 cells in TGF-b inhibitor counter-screen; HepG2 CAGA-GFP viability, ATP luminescence, 18 h; Potency, µM (titrated, usually from 46.1 µM), for inactives: at the top dose activity change, negative = cytotoxicity, usual class: cytotoxic; 410,000 compounds, 0.76% hits
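HepG2 CAGA-GFP cells (1000/well, DMEM with 1% FBS) received compound, then TGF-beta at 500 pg/mL final, and were incubated 18 hours at 37 degrees C. Viability was read by CellTiter-Glo luminescence. Media-only wells were set as complete cell-killing and DMSO as no toxicity.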
VP16 counter: counter-screen for ROR gamma inhibitors: Gal4-VP16 reporter | Drosophila S2 Gal4-VP16 UAS-luciferase, luminescence, 20 h | Potency, µM (doses to about 53.6 µM), for the others: top-dose activity, negative = inhibition, most hits filed as inhibitors | 310,000 compounds, 3.5% hits | AID 2546;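 note: Gal4-VP16 expression switched on by copper sulfate through the metallothionein promoter; % is set by controls: 0 for no effect and ±100 for the full control effect; nearly all actives have a fitted effect of over 50% in size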
ATXN2 expr inh: inhibitors of ATXN2 expression. 360,000 compounds, 0.72% hits. Potency, µM (titrated, usually from 57 µM), for inactives: at the highest dose activity change, negative = inhibition, most hits filed as inhibitors. HEK-293 ATXN2-luciferase reporter, luminescence, 24 h; note: % is set by controls: 0 for no effect and ±100 for the full control effect; nearly all actives have a fitted effect of over 55% in size
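ATXN2-luciferase reporter cells (luciferase flanked by upstream and downstream ATXN2 gene portions) were treated 24 h at 37 °C with compounds at up to 57 uM. SteadyGlo luminescence gave expression; GF-AFC fluorescence gave viability.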
ATXN viability: reduces viability in counter-screen for ATXN expression inhibitors. S2 cells (HEK-293 line with an ATXN2-luciferase reporter) viability, CellTiter-Fluor protease fluorescence, 24 h. Potency, µM (highest dose often 56.7 µM), hits mostly cytotoxic. 400,000 compounds, 0.49% hits. AID 651635; note: nearly all actives have a fitted effect of over 40% in size
Active calls of the source: *; i = inactive; ? = inconclusive; . = not tested or not shown; [ ] = remark or other dose. Calls come from the whole dose curve; as a rule, active = well fitted curve in the direction sought with a large enough effect; inconclusive = small, poorly fitted or top-dose-only effect, or another doubt; inactive = no such curve, though single readings can be large; an effect the other way counts as inactive or inconclusive. Potency is the fitted concentration of half-maximal effect.

SMILES	RORgamma inh	TGFb inhibitor	HepG2 tox	VP16 counter	ATXN2 expr inh	ATXN viability
Cc1cc(-c2ccc(N=Nc3c(S(=O)(=O)O)cc4cc(S(=O)(=O)O)cc(N)c4c3O)c(C)c2)ccc1N=Nc1c(S(=O)(=O)O)cc2cc(S(=O)(=O)O)cc(N)c2c1O	14.1µM*	.	.	12.6µM*	.	.
C=CCc1c(C)nc(SC)nc1Nc1ccc(C)cc1	10µM*	?	-52.2%	2.9%	?	i
Cc1cnc(Nc2ccc(CN3CCOCC3)cc2)nc1Nc1cccc(S(=O)(=O)NC(C)(C)C)c1	.	.	.	.	-9.3%	.
CCCCC/C=C\C/C=C\C/C=C\C=C\C(O)CCCC(=O)O (stereo not given)	11.4%	.	.	-1.2%	.	.
O=C1C(=O)N(CCCn2ccnc2)C(c2ccccn2)/C1=C(/O)c1ccccc1 (stereo not given)	3.3%	.	.	1.4%	.	.
CC1=CN2C(=N)/C(=C/c3ccc(Sc4ccc(C)cc4)o3)C(=O)N=C2S1	2.24µM*	-19.8%	-9.2%	3.98µM*	18.8%	i
COCCN(C(=S)Nc1ccccc1C)C(C)c1ccco1 (stereo not given)	?	14.9%	-1.1%	6.8%	9.4%	i
c1c2c(cc3sc(N4CCCCC4)nc13)OCO2	10µM*	?	10µM*	11.2µM*	20.8%	?
Cc1ccc(C(=O)N/N=C\c2cccn2C)cn1	11.2µM*	2.3%	-7.9%	?	-2.3%	i
COc1cccc(C(=O)NCC(=O)OCC(=O)C(C)(C)C)c1	2.51µM*	1.1%	-6.9%	-3.5%	.	i
CCC(C)NC(=S)Nc1ccccc1 (stereo not given)	5.62µM*	-3.1%	-3.8%	?	-10.8%	i
CCOC(=O)C1CCCCN1Cc1nc(N2CCN(C(C)=O)CC2)c2ccccc2n1 (stereo not given)	.	.	.	.	.	i
CCOC(=O)Nc1nc(-c2ccccc2)c(C(=O)c2ccccc2)s1	12.6µM*	?	8.0%	-22.4%	0.7%	i
CCCOc1ccc(C(=O)NC(=S)N2CCN(c3cc4c(cc3F)c(=O)c(C(=O)O)cn4CC)CC2)cc1	1.78µM*	-4.7%	16.2%	-16.5%	-8.2%	i
O=C(Nc1ccc(O)c(-c2nc3ccccc3o2)c1)C1(c2ccccc2)CCCC1	5.62µM*	-1.3%	-6.6%	8.91µM*	-16.5%	i
CCN(CC)CCNC(=O)C(=O)Nc1c2c(nn1-c1ccc(F)cc1)CSC2	.	7.5%	3.8%	.	-3.8%	?
Cc1ccc(C)c(-n2c(N)c(C#N)c3nc4ccccc4nc32)c1	.	15.2%	-7.2%	.	-4.2%	.
CCC(C)[C@H]1CN=C(N)N1CCc1cc(C(F)(F)F)cc(C(F)(F)F)c1 (stereo not given in full)	11.1%	?	-102.4%	-0.7%	?	?
O=c1cccc2n1Cc1cc3ccccc3nc1-2	-29.0%	-9.6%	-21.1%	-7.4%	49.1%	i
O=C(NC(c1ccccc1)c1ccsc1)C1CCN(CCOc2ccc(Cl)cc2Cl)CC1 (stereo not given)	.	?	-95.1%	.	?	.
COc1ccc(C(=O)N=c2nc3ccccn3s2)cc1	2.24µM*	4.3%	-45.1%	3.98µM*	?	i
CCC(CO)NC(=O)C(=O)Nc1c2c(nn1-c1ccc(F)cc1)CSC2 (stereo not given)	.	0.1%	-6.7%	.	13.7%	i
CC(C)(C)c1cc(C(=O)NN)n(Cc2ccc(F)cc2)n1	11.2µM*	-0.7%	-9.4%	-11.1%	.	.
CSc1ncccc1C(=O)N1CCN(S(=O)(=O)c2cc(C)ccc2C)CC1	13.3%	12.9%	-28.6%	-2.0%	1.2%	i
COc1ccc2ccccc2c1CN1CCCC(n2cc(C(=O)N3CCCC3)nn2)C1 (stereo not given)	.	.	.	.	.	i
SMILES	RORgamma inh	TGFb inhibitor	HepG2 tox	VP16 counter	ATXN2 expr inh	ATXN viability
COC(=O)c1cccc(-n2sc3ccccc3c2=O)c1	.	?	-34.2%	.	-7.0%	?
S=C(Nc1ccccc1)N1CCN(C(=S)Nc2ccccc2)CC1	15.6%	.	.	0.7%	.	.
Cc1cc(C)c(CSc2nnc(C)n3c2cc2occc23)c(C)c1	.	?	-101.5%	.	.	.
Cc1ccc2nc3c(cc2c1)CN(Cc1ccco1)C(=NCC1CCCO1)S3 (stereo not given)	?	3.8%	-16.6%	-2.9%[0.365 µM]	-7.1%	i
O=C(N/N=C1\CC2CC=CC12)c1ccccc1Cl (stereo not given)	-99.1%	32.5%	4.8%	10.7%	-11.6%	i
O=C(CCC(=O)N1CCOCC1)NCCc1ccc(Cl)cc1Cl	6.31µM*	-7.8%	-4.1%	-11.7%	-5.7%	i
O=C(/C=C/c1ccc(Cl)cc1)NC(=S)Nc1ccc(NC(=O)c2ccco2)cc1	4.47µM*	-8.7%	10.2%	7.08µM*	-9.2%	i
CN(C)c1ccc(-c2sc(Nc3ccccc3)n[n+]2-c2ccc(F)cc2)cc1	14.1µM*	-4.6%	-19.9%	3.0%	9.8%	i
C/C(CC(=O)Nc1ccc2c(c1)OCO2)=N\NC(=O)C(c1ccccc1)c1ccccc1	15.8µM*	6.1%	7.1%	?	4.0%	i
CC1(C)CC(NC(=O)c2cccc(S(=O)(=O)N(Cc3ccccc3)c3ccccc3)c2)CC(C)(C)N1	.	?	14.1µM*	.	?	?
Cc1cccc(C)c1NC(=S)Nc1ccc(Cl)c(Cl)c1	6.31µM*	-25.1%	-7.9%	?	-9.2%	i
COc1ccc(NC(=O)/C=C/c2cc(Br)ccc2OC)cc1	?	10.4%	-9.4%	-2.9%	-15.9%	i
CC(=O)OC1CC[C@@]2(C)C(=CC[C@H]3[C@@H]4CC[C@H](C(C)=O)[C@@]4(C)CC[C@@H]32)C1 (stereo not given in full)	0.2%	.	.	2.5%	.	.
Cc1cc(/C=C2/SC(=S)N(c3ccc([N+](=O)[O-])cc3)C2=O)c(C)n1-c1cccnc1	3.16µM*	-11.7%	-18.4%	0.891µM*	?	?
Cc1ccc(-c2csc(N3CCN(c4cc5c(cc4Cl)nc(-c4ccncc4)n5CCN4CCCCC4)CC3)n2)cc1	8.91µM*	?	-24.5%	-24.6%	-28.0%	i
CC1CCCCN1S(=O)(=O)c1ccc(C(=O)Nc2nnc(-c3ccccn3)o2)cc1 (stereo not given)	2µM*	-0.3%	-8.5%	5.01µM*	-15.2%	i
O=C(CSC1=NNC(c2ccccn2)S1)Nc1ccccc1 (stereo not given)	1µM*	?	0.3%	2.51µM*	?	?
Cc1csc(NC(=O)/C=C/c2ccco2)n1	?	-4.6%	-3.7%	?	22.6%	i
COCc1[nH]nc2c1C(c1c(F)cccc1Cl)C(C#N)=C(N)O2 (stereo not given)	?	-1.5%	-5.8%	17.8µM*	7.3%	i
CCOC(=O)Cc1ccc(NC(=O)n2ncc3cc(Cl)ccc32)cc1	.	20.7%	-17.4%	.	20µM*	i

Compound activity as filed in PubChem.
